# From PubChem BioAssay AID1159580 (chemical genetic matrix, 2015)
# Screen size: about 5,500 compounds; about 2,000 (36%) were called active. Inconclusive results (about 18%) are left out. The list shows a part of the results. Values without a mark were called inactive. No stated cut-off is given here; in the data, active means normalized growth mostly below about 0.91 (no sharp cut-off); inconclusive means no clear call, values can overlap the other calls; inactive means mostly above about 0.92.
# Test: chemical genetic growth profiling, strain panel (AID 1159580);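 further: tested at 20 µM; growth read once vehicle control cultures reached saturation at 30 °C; 1 = growth at the plate median or of vehicle wells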
# Details: S. cerevisiae deletion strains, growth OD
# [1] = locus YAL013W, strain DEP1, stronger effect = lower value
# [2] = locus YBR229C, strain ROT2, stronger effect = lower value
# [3] = locus YDL101C, strain DUN1, stronger effect = lower value
# [4] = locus YDR150W, strain NUM1, stronger effect = lower value
# [5] = locus YEL061C, strain CIN8, stronger effect = lower value
# [6] = locus YGR078C, strain PAC10, stronger effect = lower value
# [7] = locus YHR030C, strain SLT2, stronger effect = lower value
# [8] = locus YHR087W, strain rtc3, stronger effect = lower value
# [9] = locus YJR043C, strain POL32, stronger effect = lower value
# [10] = locus YJR075W, strain HOC1, stronger effect = lower value
# [11] = locus YKL190W, strain CNB1, stronger effect = lower value
# [12] = locus YLR039C, strain RIC1, stronger effect = lower value
# [13] = locus YLR058C, strain SHM2 (second series), stronger effect = lower value
# [14] = locus YLR085C, strain ARP6, stronger effect = lower value
# [15] = locus YLR262C, strain YPT6, stronger effect = lower value
# [16] = locus YML094W, strain GIM5, stronger effect = lower value
# [17] = locus YMR219W, strain ESC1, stronger effect = lower value
# [18] = locus YMR263W, strain SAP30, stronger effect = lower value
# [19] = locus YMR307W, strain GAS1, stronger effect = lower value
# [20] = locus YNL153C, strain GIM3, stronger effect = lower value
# [21] = locus YNL298W, strain CLA4 (second series), stronger effect = lower value
# [22] = locus YNL322C, strain KRE1, stronger effect = lower value
# [23] = locus YNR030W, strain Alg12, stronger effect = lower value
# [24] = locus YOL006C, strain TOP1, stronger effect = lower value
# [25] = locus YPL055C, strain LGE1, stronger effect = lower value
# [26] = locus YPL241C, strain CIN2, stronger effect = lower value
# [27] = locus YPR135W, strain CTF4, stronger effect = lower value
compound,measurement,setting,value
CCOC(=O)c1ccc(N2CCOCC2)c(N=Cc2cc(Cl)ccc2O)c1,normalized growth,[1],0.94
same,normalized growth,[2],0.901 (active)
same,normalized growth,[3],0.928
same,normalized growth,"locus YDL134C, strain PPH21, stronger effect = lower value",0.781 (active)
same,normalized growth,[4],0.91
same,normalized growth,[5],0.757 (active)
same,normalized growth,[6],0.892 (active)
same,normalized growth,[7],0.266 (active)
same,normalized growth,[8],0.915
same,normalized growth,[9],0.946
same,normalized growth,[10],0.855 (active)
same,normalized growth,[11],0.678 (active)
same,normalized growth,[12],0.434 (active)
same,normalized growth,[13],0.96
same,normalized growth,[14],0.508 (active)
same,normalized growth,[15],0.38 (active)
same,normalized growth,[16],0.822 (active)
same,normalized growth,[17],0.947
same,normalized growth,[18],0.917
same,normalized growth,[19],0.41 (active)
same,normalized growth,[20],0.951
same,normalized growth,[21],0.754 (active)
same,normalized growth,[22],0.99
same,normalized growth,[23],0.885 (active)
same,normalized growth,[24],0.323 (active)
same,normalized growth,[25],0.884
same,normalized growth,[26],0.908
same,normalized growth,[27],0.516 (active)
Cc1cc(N=C(N)N=C(N)N)no1,normalized growth,[1],1.01
same,normalized growth,[2],1.01
same,normalized growth,[3],1.02
same,normalized growth,[4],0.902
same,normalized growth,[5],1
same,normalized growth,[6],1.01
same,normalized growth,"locus YGR229C, strain SMI1, stronger effect = lower value",0.993
same,normalized growth,[7],1
same,normalized growth,[8],1.02
same,normalized growth,"locus YJL187C, strain SWE1, stronger effect = lower value",1
same,normalized growth,[9],0.998
same,normalized growth,[10],1
same,normalized growth,[11],1
same,normalized growth,[12],1.01
same,normalized growth,[13],1.01
same,normalized growth,[14],0.988
same,normalized growth,[15],1.01
same,normalized growth,[16],1.03
same,normalized growth,[17],1
same,normalized growth,[18],1
same,normalized growth,[19],0.969
same,normalized growth,"locus YNL128W, strain TEP1, stronger effect = lower value",1.02
same,normalized growth,[20],1
same,normalized growth,[21],1.02
same,normalized growth,[22],1
same,normalized growth,[23],1.01
same,normalized growth,[24],1.02
same,normalized growth,[25],0.964
same,normalized growth,[26],1.01
same,normalized growth,[27],1.07
CCOC(=O)c1ccc(N=Cc2cc(Cl)cc(Cl)c2O)cc1,normalized growth,"locus YAR019C, strain CDC15, stronger effect = lower value",0.934
same,normalized growth,"locus YBL105C, strain PKC1, stronger effect = lower value",0.949
same,normalized growth,"locus YBR135W, strain CKS1, stronger effect = lower value",0.95
same,normalized growth,"locus YBR136W, strain MEC1, stronger effect = lower value",0.954
same,normalized growth,"locus YBR160W, strain CDC28, stronger effect = lower value",0.946
same,normalized growth,"locus YDL017W, strain CDC7, stronger effect = lower value",0.94
same,normalized growth,"locus YDL028C, strain MPS1, stronger effect = lower value",0.946
same,normalized growth,[3],0.946
same,normalized growth,"locus YDL108W, strain KIN28, stronger effect = lower value",0.948
same,normalized growth,"locus YDL132W, strain cdc53, stronger effect = lower value",0.975
same,normalized growth,"locus YDL214C, strain PRR2, stronger effect = lower value",0.3 (active)
same,normalized growth,"locus YDR052C, strain DBF4, stronger effect = lower value",0.95
same,normalized growth,"locus YDR226W, strain ADK1, stronger effect = lower value",0.969
same,normalized growth,"locus YDR477W, strain SNF1, stronger effect = lower value",0.289 (active)
same,normalized growth,"locus YER123W, strain YCK3, stronger effect = lower value",0.157 (active)
same,normalized growth,"locus YER133W, strain GLC7, stronger effect = lower value",0.344 (active)
same,normalized growth,"locus YFL009W, strain cdc4, stronger effect = lower value",0.964
same,normalized growth,"locus YFL029C, strain CAK1, stronger effect = lower value",0.923
same,normalized growth,"locus YFR003C, strain YPI1, stronger effect = lower value",0.939
same,normalized growth,"locus YFR019W, strain FAB1, stronger effect = lower value",0.153 (active)
same,normalized growth,"locus YFR028C, strain CDC14, stronger effect = lower value",0.957
same,normalized growth,"locus YGR040W, strain KSS1, stronger effect = lower value",0.349 (active)
same,normalized growth,"locus YGR052W, strain FMP48, stronger effect = lower value",0.257 (active)
same,normalized growth,"locus YGR092W, strain DBF2, stronger effect = lower value",0.135 (active)
same,normalized growth,[7],0.135 (active)
same,normalized growth,"locus YHR079C, strain IRE1, stronger effect = lower value",0.131 (active)
same,normalized growth,"locus YHR082C, strain KSP1, stronger effect = lower value",0.2 (active)
same,normalized growth,"locus YHR205W, strain SCH9, stronger effect = lower value",0.221 (active)
same,normalized growth,"locus YIL147C, strain SLN1, stronger effect = lower value",0.937
same,normalized growth,"locus YJL095W, strain BCK1, stronger effect = lower value",0.136 (active)
same,normalized growth,"locus YJL128C, strain PBS2, stronger effect = lower value",0.908
same,normalized growth,"locus YJL157C, strain FAR1, stronger effect = lower value",0.181 (active)
same,normalized growth,"locus YJR016C, strain ILV3, stronger effect = lower value",0.963
same,normalized growth,"locus YJR066W, strain TOR1 (second series), stronger effect = lower value",0.289 (active)
same,normalized growth,"locus YJR066W, strain TOR1, stronger effect = lower value",0.169 (active)
same,normalized growth,"locus YKL048C, strain ELM1, stronger effect = lower value",0.405 (active)
same,normalized growth,"locus YKL067W, strain YNK1, stronger effect = lower value",0.274 (active)
same,normalized growth,"locus YKL101W, strain HSL1, stronger effect = lower value",0.323 (active)
same,normalized growth,"locus YKL193C, strain SDS22, stronger effect = lower value",0.957
same,normalized growth,"locus YKL203C, strain TOR2, stronger effect = lower value",0.296 (active)
same,normalized growth,"locus YLR113W, strain HOG1, stronger effect = lower value",0.166 (active)
same,normalized growth,"locus YLR133W, strain CKI1, stronger effect = lower value",0.208 (active)
same,normalized growth,"locus YLR403W, strain SFP1, stronger effect = lower value",0.166 (active)
same,normalized growth,"locus YML070W, strain DAK1, stronger effect = lower value",0.198 (active)
same,normalized growth,"locus YMR001C, strain CDC5, stronger effect = lower value",0.943
same,normalized growth,"locus YMR205C, strain PFK2 (second series), stronger effect = lower value",0.308 (active)
same,normalized growth,"locus YMR277W, strain FCP1, stronger effect = lower value",0.96
same,normalized growth,"locus YNL006W, strain LST8, stronger effect = lower value",0.952
same,normalized growth,"locus YNL020C, strain ARK1, stronger effect = lower value",0.175 (active)
same,normalized growth,"locus YNL161W, strain CBK1, stronger effect = lower value",0.965
same,normalized growth,"locus YNL183C, strain NPR1, stronger effect = lower value",0.229 (active)
same,normalized growth,"locus YNL207W, strain RIO2, stronger effect = lower value",0.951
same,normalized growth,"locus YNL222W, strain SSU72, stronger effect = lower value",0.956
same,normalized growth,"locus YNL307C, strain MCK1 (second series), stronger effect = lower value",0.175 (active)
same,normalized growth,"locus YOL078W, strain AVO1, stronger effect = lower value",0.922
same,normalized growth,"locus YOL136C, strain PFK27, stronger effect = lower value",0.153 (active)
same,normalized growth,"locus YOR061W, strain CKA2, stronger effect = lower value",0.193 (active)
same,normalized growth,"locus YOR119C, strain RIO1, stronger effect = lower value",0.368 (active)
same,normalized growth,"locus YOR231W, strain MKK1, stronger effect = lower value",0.131 (active)
same,normalized growth,"locus YOR329C, strain SCD5, stronger effect = lower value",0.942
same,normalized growth,"locus YPL031C, strain PHO85, stronger effect = lower value",0.245 (active)
same,normalized growth,"locus YPL153C, strain RAD53, stronger effect = lower value",0.213 (active)
same,normalized growth,"locus YPL204W, strain HRR25, stronger effect = lower value",0.196 (active)
same,normalized growth,"locus YPL209C, strain IPL1, stronger effect = lower value",0.952
same,normalized growth,"locus YPL256C, strain CLN2, stronger effect = lower value",0.152 (active)
same,normalized growth,"locus YPR025C, strain CCL1, stronger effect = lower value",0.948
same,normalized growth,"locus YPR106W, strain ISR1, stronger effect = lower value",0.958
same,normalized growth,"locus YPR111W, strain DBF20, stronger effect = lower value",0.955
same,normalized growth,"strain NNK1, stronger effect = lower value",0.952
same,normalized growth,"strain TSCII, stronger effect = lower value",0.913
